Experimental data published in PubChem BioAssay (NCI).
This is part of a sample that, as a whole, favours compounds with a hit. Of some 83,000 tested, about 20% had one in any assay.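 96-well plates, one dose, 48 hours. Percent growth reported; active if below 10.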 Unmarked numbers belong to inactive results. Calls of active or inactive are those of the source.

Legend:
Experiment in all cases: NCI-60 one-dose screen, 48 h (100 = growth as untreated, 0 = no growth, -100 = all killed)
Conditions in all cases: 10 µM unless noted
HT29 colon = tested on: HT29 colon
SNB-75 CNS = tested on: SNB-75 CNS
SNB-19 CNS = tested on: SNB-19 CNS
U251 CNS = tested on: U251 CNS
PC-3 prostate = tested on: PC-3 prostate
SK-MEL-5 melanoma = tested on: SK-MEL-5 melanoma
UACC-62 melanoma = tested on: UACC-62 melanoma
LOX IMVI melanoma = tested on: LOX IMVI melanoma
SK-MEL-28 melanoma = tested on: SK-MEL-28 melanoma
SK-MEL-2 melanoma = tested on: SK-MEL-2 melanoma
EKVX NSCLC = tested on: EKVX NSCLC
SN12C renal = tested on: SN12C renal
UO-31 renal = tested on: UO-31 renal
TK-10 renal = tested on: TK-10 renal
ACHN renal = tested on: ACHN renal
A498 renal = tested on: A498 renal
CCRF-CEM leukemia = tested on: CCRF-CEM leukemia
MOLT-4 leukemia = tested on: MOLT-4 leukemia
SR leukemia = tested on: SR leukemia
CAKI-1 renal = tested on: CAKI-1 renal

| SMILES | growth (HT29 colon) | growth (SNB-75 CNS) | growth (SNB-19 CNS) | growth (U251 CNS) | growth (PC-3 prostate) | growth (SK-MEL-5 melanoma) | growth (UACC-62 melanoma) | growth (LOX IMVI melanoma) | growth (SK-MEL-28 melanoma) | growth (SK-MEL-2 melanoma) | growth (EKVX NSCLC) | growth (SN12C renal) | growth (UO-31 renal) | growth (TK-10 renal) | growth (ACHN renal) | growth (A498 renal) | growth (CCRF-CEM leukemia) | growth (MOLT-4 leukemia) | growth (SR leukemia) | growth (CAKI-1 renal) |
| --- | --- | --- | --- | --- | --- | --- | --- | --- | --- | --- | --- | --- | --- | --- | --- | --- | --- | --- | --- | --- |
| O=Cc1c[nH]c2ccc(NC(=O)OCc3ccccc3)cc12 | 89% | 87.1% | 89% | 78.8% | 48.6% | 99.1% | 90.4% | 105% | 145% | -19.1% (active) | 106% | 90.3% | 106% | 88.1% | 108% | 231% | 83.8% | 152% | 80.4% | – |
| O=NC1CC=CCC1c1ccccc1 (stereo unspecified) | 100% | 93.5% | 109% | 105% | 94% | 108% | 100% | 104% | 114% | 108% | 101% | 108% | 84.2% | – | 93.9% | – | 111% | 102% | 101% | 103% |
| O=C1NC(=O)/C(=C\c2ccccc2)C2=C1CCCC2 | 104% | 102% | 88% | 2.63% (active) | 20.3% | -78.7% (active) | 30% | -58.4% (active) | 36.3% | -74.2% (active) | 95% | – | -46.7% (active) | 0.712% (active) | 15.7% | 101% | 35.8% | 38.1% | – | 7.29% (active) |
| CCN(CC)c1ccc(N=Nc2cc(Cl)ccc2Cl)c(NC(=O)CCC(=O)O)c1 | 111% | 91.1% | 110% | 94.7% | 90.1% | 103% | 101% | 99.1% | 120% | 118% | 79.7% | 91.4% | 60.9% | – | 88.8% | 80.1% | 103% | 95.1% | 98.4% | 93.4% |
| c1ccc(-n2nnnc2-c2cccc3ccccc23)cc1 | -1.01% (active) | -7.18% (active) | 36.7% | 19.5% | 5.09% (active) | 22.2% | 31.6% | 18.6% | 56.5% | 23.8% | 54.1% | – | 28.7% | 13.8% | 52.9% | 32.6% | 9.58% (active) | 29.8% | 20.5% | 21.8% |
| COc1ccc(-c2c3c(nn2-c2ccc(N)cc2)CCc2cnoc2-3)cc1OC | 93.6% | 79.4% | 90.3% | 89.1% | 64.3% | 76% | 80% | 86.4% | 116% | 101% | 102% | 92.4% | 62.1% | – | 81.7% | 85.3% | 61.5% | 86.4% | – | 82.1% |
| Cc1c(C(N)=O)sc2nc(SCC(=O)Nc3ccc(Cl)cc3)n(-c3ccccc3)c(=O)c12 | 87.9% | 94.3% | 101% | 98.4% | 73% | 110% | 96.8% | 98.1% | 181% | -16.1% (active) | 98.4% | 95.2% | 121% | 52.8% | 106% | 192% | 86.3% | 156% | 106% | – |
| O=C(CCc1nnc2sc(-c3ccc(Cl)cc3Cl)nn12)c1nc2ccccc2[nH]1 | -12.9% (active) | -45.8% (active) | 7.75% (active) | -83.1% (active) | -38.5% (active) | -70.2% (active) | -85.1% (active) | -58% (active) | -60.1% (active) | -68.9% (active) | -29.7% (active) | – | -72.6% (active) | – | -89.7% (active) | -74.9% (active) | 10.9% | 1.48% (active) | – | -54.2% (active) |
| COc1ccc(-c2nnc(COc3ccc(NC(=O)Nc4cc(C(F)(F)F)cc(C(F)(F)F)c4)cc3F)o2)cc1 | 2.11% (active) | 16.7% | 14.4% | 0.294% (active) | -12.8% (active) | -21.4% (active) | 16.4% | -15% (active) | 16.6% | -32.9% (active) | – | 5.21% (active) | -4.7% (active) | 15.3% | 11% | -1.78% (active) | 16.2% | 8.94% (active) | -13.2% (active) | 12.3% |
